Values joined by “and” are separate entries in the source; they are usually repeats but may differ in a detail not shown here. Equal values may be shown once. Records with an inconclusive call do not appear. Entries that show only a call come without a potency. Active and inactive are the calls of the source. Unless noted, calls come from the whole dose curve; as a rule, active = well fitted curve in the direction sought with a large enough effect; inconclusive = small, poorly fitted or top-dose-only effect, or another doubt; inactive = no such curve, though single readings can be large; an effect the other way counts as inactive or inconclusive.
Columns and labels:
[1] = Primary qHTS for small molecule stabilizers of the endoplasmic reticulum resident proteome: Secreted ER Calcium Modulated Protein (SERCaMP) assay (AID 1508630)
Procedure, shortened: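 GLuc-SERCaMP-expressing SH-SY5Y cells, pretreated 16 h with compound, are challenged with thapsigargin to empty ER calcium stores; after 4 h, coelenterazine is added directly to the medium and luminescence is imaged.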

[2] = target: Cytochrome P450 2D6 (Homo sapiens) (UniProt P10635); assay: Cytochrome P450 family 2 subfamily D member 6 (CYP2D6) small molecule antagonists: luciferase biochemical (cell-free) qHTS assay (AID 1645840; active = well fitted curve in the direction sought with a large enough effect in the repeat runs; an effect the other way counts as inactive or inconclusive; note: nearly all actives have a fitted effect of over 55% in size; note: potency is the fitted concentration of half-maximal effect)
Procedure, shortened: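 P450-Glo luminescent screen: recombinant CYP2D6 enzyme–proluciferin substrate mix preincubated with compound 10 min at room temperature, then NADPH regeneration added for 1 h at room temperature. Detection reagent added for 20 min; luciferin light read as relative luminescence units.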

[3] = target: Cytochrome P450 2C9 (Homo sapiens) (UniProt P11712); assay: Cytochrome P450 family 2 subfamily C member 9 (CYP2C9) small molecule antagonists: luciferase biochemical (cell-free) qHTS assay (AID 1645842; active = well fitted curve in the direction sought with a large enough effect in the repeat runs; an effect the other way counts as inactive or inconclusive; note: nearly all actives have a fitted effect of over 55% in size; note: potency is the fitted concentration of half-maximal effect)
Procedure, shortened: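 Luminescence, after 20 min with luciferin detection reagent, reflected CYP2C9 turnover during a 1 h NADPH-driven reaction at 37C. Enzyme-substrate mix contained 0.4% bovine serum albumin and was preincubated with compound 10 min at room temperature.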

[4] = target: Cytochrome P450 3A4 (Homo sapiens) (UniProt P08684); assay: Cytochrome P450 family 3 subfamily A member 4 (CYP3A4) small molecule antagonists: luciferase qHTS assay (AID 1645841; active = well fitted curve in the direction sought with a large enough effect in the repeat runs; an effect the other way counts as inactive or inconclusive; note: nearly all actives have a fitted effect of over 45% in size)
Procedure, shortened: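 P450-Glo CYP3A4 enzyme with proluciferin substrate was preincubated with DMSO-dissolved compounds for 10 min at room temperature. NADPH regeneration solution started a 1 h reaction. Detection reagent stopped it, and luminescence was read after 20 min.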

[5] = Primary qHTS for inhibitors of nuclear receptor binding SET domain protein 2 (NSD2) in an isogenic RCH-ACV NSD2 p.E1099K mutant (9B) (AID 1645876); note: nearly all actives have a fitted effect of over 70% in size; note: potency is the fitted concentration of half-maximal effect
[6] = Primary qHTS for inhibitors of nuclear receptor binding SET domain protein 2 (NSD2) in an RCH-ACV wild type WT cells (2C) (AID 1645877); note: nearly all actives have a fitted effect of over 70% in size; note: potency is the fitted concentration of half-maximal effect
Papain (Carica papaya) = Papain (Carica papaya) (UniProt P00784); assay: Primary qHTS assay for inhibitors of the protease papain (AID 1645873);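 note: papain turnover of Z-FR-AMC read as the AMC fluorescence gain over 10 min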
[7] = target: N-terminal Xaa-Pro-Lys N-methyltransferase 1 (Homo sapiens) (UniProt Q9BV86); assay: Confirmatory qHTS for Inhibitors of N-terminal methyltransferase 1 (NTMT1): MTaseGlo Assay (AID 1645874); note: nearly all actives have a fitted effect of over 65% in size; note: potency is the fitted concentration of half-maximal effect;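 for activity change, negative = inhibition: luminescence from SAH made as NTMT1 methylates SPKRIA peptide using SAM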
Procedure, shortened: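 qHTS format: NTMT1 125 nM, SAM 100 uM, peptide SPKRIA 1 uM final; 15 min compound preincubation, 30 min reaction at room temperature. MTase-Glo luminescence.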

[8] = A High-Content qHTS Against Drug Library for the Identification of Small Molecules that Inhibit DYT1 Early Onset Primary Dystonia-Associated Cell Pathology (AID 1645839; calls by dose curve)
Procedure, shortened: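 Readout: %pathology, the punctate EGFP-TorsinA distribution from imaging, as the primary channel and cell count as the toxicity counterscreen. HEK293 Flp-In cells expressing delE TorsinA were induced with tetracycline and treated with compound for 48 h.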

[9] = NCATS anti-infectives library activity on HEK293 viability as a counter-qHTS vs the C. elegans viability qHTS (AID 1745854)
Procedure, shortened: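 HEK293 cells, 1500 per well, exposed 24 hr at 37C in 5% CO2 to compounds in a 1:5 titration, up to 41.7 uM final. Viability read as CellTiter-Glo luminescence after 10 min at room temperature.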

[10] = target: Catechol O-methyltransferase (Homo sapiens) (UniProt P21964); assay: Confirmatory Screen for Target Class Profiling of Small Molecule Inhibitors of Methyltransferases (AID 1745852; calls by dose curve); details: MTase-Glo luminescence, SAH detection, recombinant enzyme; measured here: COMT max response; stronger effect = lower value
[11] = target: Guanidinoacetate N-methyltransferase (Homo sapiens) (UniProt Q14353); assay: as above; details: MTase-Glo luminescence, SAH detection, recombinant enzyme; activity change, negative = inhibition: at 57.3 µM (top of the series) unless noted
[12] = target: Nicotinamide N-methyltransferase (Homo sapiens) (UniProt P40261); assay: as above; details: MTase-Glo luminescence, SAH detection, recombinant enzyme; measured here: NNMT max response; stronger effect = lower value
[13] = target: Phenylethanolamine N-methyltransferase (Homo sapiens) (UniProt P11086); assay: as above; details: MTase-Glo luminescence, SAH detection, recombinant enzyme; measured here: PNMT max response; stronger effect = lower value
Sequence of Phenylethanolamine N-methyltransferase (Homo sapiens) (P11086 whole entry, looked up): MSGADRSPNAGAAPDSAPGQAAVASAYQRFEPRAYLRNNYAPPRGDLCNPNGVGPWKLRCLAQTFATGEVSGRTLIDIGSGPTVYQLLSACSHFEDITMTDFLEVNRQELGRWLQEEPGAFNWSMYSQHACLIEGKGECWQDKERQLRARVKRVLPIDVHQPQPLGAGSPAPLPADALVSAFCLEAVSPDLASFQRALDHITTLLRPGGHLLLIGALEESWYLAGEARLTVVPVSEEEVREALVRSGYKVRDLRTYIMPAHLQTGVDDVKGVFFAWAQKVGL

Sequence of Cytochrome P450 2C9 (Homo sapiens) (P11712 whole entry, looked up): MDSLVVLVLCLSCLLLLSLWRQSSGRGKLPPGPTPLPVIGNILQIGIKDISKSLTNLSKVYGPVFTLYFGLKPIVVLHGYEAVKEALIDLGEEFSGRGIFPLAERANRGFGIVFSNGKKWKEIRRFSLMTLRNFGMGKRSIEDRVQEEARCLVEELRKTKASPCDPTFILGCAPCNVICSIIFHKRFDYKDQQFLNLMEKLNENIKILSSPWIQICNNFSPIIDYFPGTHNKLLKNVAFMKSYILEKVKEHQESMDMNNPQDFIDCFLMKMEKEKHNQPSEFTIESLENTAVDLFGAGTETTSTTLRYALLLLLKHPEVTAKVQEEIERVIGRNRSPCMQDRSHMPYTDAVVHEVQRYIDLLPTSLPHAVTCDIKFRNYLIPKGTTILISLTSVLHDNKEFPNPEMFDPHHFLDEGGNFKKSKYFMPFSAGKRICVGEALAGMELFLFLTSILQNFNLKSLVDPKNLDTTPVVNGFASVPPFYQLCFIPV
Sequence of N-terminal Xaa-Pro-Lys N-methyltransferase 1 (Homo sapiens) (Q9BV86 whole entry, looked up): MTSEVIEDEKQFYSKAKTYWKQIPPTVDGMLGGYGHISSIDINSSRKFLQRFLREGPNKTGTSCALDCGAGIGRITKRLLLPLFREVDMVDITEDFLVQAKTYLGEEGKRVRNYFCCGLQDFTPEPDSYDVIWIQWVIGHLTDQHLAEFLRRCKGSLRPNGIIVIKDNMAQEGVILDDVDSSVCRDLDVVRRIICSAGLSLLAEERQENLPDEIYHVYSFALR
Sequence of Papain (Carica papaya) (P00784 whole entry, looked up): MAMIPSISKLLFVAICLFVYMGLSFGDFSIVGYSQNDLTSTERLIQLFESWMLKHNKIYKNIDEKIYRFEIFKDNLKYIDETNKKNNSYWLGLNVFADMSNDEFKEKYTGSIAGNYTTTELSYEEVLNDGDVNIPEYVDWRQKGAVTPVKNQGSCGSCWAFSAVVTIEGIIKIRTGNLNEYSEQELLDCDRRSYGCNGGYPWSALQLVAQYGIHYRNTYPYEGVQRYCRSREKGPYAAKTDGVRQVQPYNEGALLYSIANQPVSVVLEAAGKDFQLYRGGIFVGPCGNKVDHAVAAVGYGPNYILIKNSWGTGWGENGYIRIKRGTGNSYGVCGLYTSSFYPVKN
Sequence of Cytochrome P450 2D6 (Homo sapiens) (P10635 whole entry, looked up): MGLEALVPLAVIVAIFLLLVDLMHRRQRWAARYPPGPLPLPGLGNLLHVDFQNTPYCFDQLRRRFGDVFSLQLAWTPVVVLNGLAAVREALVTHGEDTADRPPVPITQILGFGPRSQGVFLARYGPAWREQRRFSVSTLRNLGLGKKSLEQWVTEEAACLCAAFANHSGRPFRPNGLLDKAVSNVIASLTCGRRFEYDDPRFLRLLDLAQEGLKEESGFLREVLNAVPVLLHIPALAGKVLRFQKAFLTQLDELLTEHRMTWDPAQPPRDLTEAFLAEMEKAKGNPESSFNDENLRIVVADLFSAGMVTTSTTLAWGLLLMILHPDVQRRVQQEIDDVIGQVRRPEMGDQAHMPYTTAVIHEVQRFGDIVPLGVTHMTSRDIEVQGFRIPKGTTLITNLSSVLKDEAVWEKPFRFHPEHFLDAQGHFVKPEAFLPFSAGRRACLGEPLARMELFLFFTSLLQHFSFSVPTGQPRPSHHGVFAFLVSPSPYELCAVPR
Sequence of Cytochrome P450 3A4 (Homo sapiens) (P08684 whole entry, looked up): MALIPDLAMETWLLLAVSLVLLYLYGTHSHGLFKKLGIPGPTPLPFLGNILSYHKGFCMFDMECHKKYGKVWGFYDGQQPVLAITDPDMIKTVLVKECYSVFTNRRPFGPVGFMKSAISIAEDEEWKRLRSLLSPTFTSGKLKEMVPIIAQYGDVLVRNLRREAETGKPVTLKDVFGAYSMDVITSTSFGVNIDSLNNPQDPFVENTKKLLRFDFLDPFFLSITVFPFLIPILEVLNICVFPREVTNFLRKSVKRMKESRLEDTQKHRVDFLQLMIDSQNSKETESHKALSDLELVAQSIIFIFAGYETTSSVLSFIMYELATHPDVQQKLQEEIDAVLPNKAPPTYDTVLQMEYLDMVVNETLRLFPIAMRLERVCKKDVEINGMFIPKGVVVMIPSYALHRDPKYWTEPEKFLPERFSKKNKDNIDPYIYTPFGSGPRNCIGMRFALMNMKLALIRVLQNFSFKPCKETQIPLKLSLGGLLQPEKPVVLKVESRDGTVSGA
Sequence of Nicotinamide N-methyltransferase (Homo sapiens) (P40261 whole entry, looked up): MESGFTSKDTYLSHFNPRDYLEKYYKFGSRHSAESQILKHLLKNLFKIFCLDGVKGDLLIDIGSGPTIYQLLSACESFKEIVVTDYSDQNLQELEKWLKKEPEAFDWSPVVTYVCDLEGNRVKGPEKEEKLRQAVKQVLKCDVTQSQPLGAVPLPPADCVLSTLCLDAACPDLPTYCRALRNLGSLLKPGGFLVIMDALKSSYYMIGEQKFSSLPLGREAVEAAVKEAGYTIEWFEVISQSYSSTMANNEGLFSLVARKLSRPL
Sequence of Catechol O-methyltransferase (Homo sapiens) (P21964 whole entry, looked up): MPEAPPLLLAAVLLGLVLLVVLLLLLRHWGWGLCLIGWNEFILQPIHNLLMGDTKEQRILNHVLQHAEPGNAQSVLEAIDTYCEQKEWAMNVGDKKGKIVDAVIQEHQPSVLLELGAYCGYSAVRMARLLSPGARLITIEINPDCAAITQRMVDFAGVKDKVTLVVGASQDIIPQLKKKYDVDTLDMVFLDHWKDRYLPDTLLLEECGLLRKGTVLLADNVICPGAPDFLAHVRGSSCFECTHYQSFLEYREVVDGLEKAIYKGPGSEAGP

Compound: NC[C@@H]1O[C@@H](O[C@H]2[C@@H](O)[C@H](O[C@@H]3[C@@H](O)[C@@H](N)C[C@H](N)[C@H]3O[C@H]3O[C@H](CN)[C@@H](O)[C@@H](O)[C@H]3N)O[C@H]2CO)[C@H](N)[C@@H](O)[C@@H]1O
- Potency [1]: inactive

Compound: Cc1ccc([C@@H]2O[C@H](CO)[C@@H](O)[C@H](O)[C@@H]2O)cc1Cc1ccc(-c2ccc(F)cc2)s1
- Potency [1]: inactive
- Potency [2]: 23.9 µM (active)
- Potency [3]: 12 µM (active)

Compound: CCCCCCCCCCCC1=C(O)C(=O)C=C(O)C1=O
- Potency [1]: inactive
- Potency [2]: inactive
- outcome [4]: inactive
- Potency [5]: inactive
- Potency [6]: inactive

Compound: CC(=O)Oc1cc2c(s1)CCN(C(C(=O)C1CC1)c1ccccc1F)C2 (stereo unspecified)
- Potency [1]: inactive
- Potency [2]: 11 µM (active) and 10.7 µM (active)
- Potency [3]: 4.36 µM (active) and 4.25 µM (active)
- Potency [5]: inactive
- Potency [6]: inactive

Compound: O=c1cc(-c2ccc(O)cc2)oc2cc(O)cc(O)c12
- Potency [1]: inactive
- Potency [2]: 12 µM (active)
- Potency [3]: 21.3 µM (active)
- outcome (Papain (Carica papaya)): inactive
- Potency [5]: 5.9 µM (active)
- Potency [6]: 4.68 µM (active)

Compound: CS(=O)c1ccc(-c2nc(-c3ccc(F)cc3)c(-c3ccncc3)[nH]2)cc1 (stereo unspecified)
- Potency [1]: inactive
- Potency [2]: 6.74 µM (active)
- Potency [3]: 0.952 µM (active)
- Potency [5]: 18.6 µM (active)

Compound: c1ccc2c(-c3cnn4cc(-c5ccc(N6CCNCC6)cc5)cnc34)ccnc2c1
- Potency [1]: inactive
- Potency [2]: inactive
- Potency [3]: inactive
- Potency [5]: 2.63 µM (active)
- Potency [6]: 2.09 µM (active)

Compound: Cc1c(NC(=O)c2ccc(C(C)(C)C)cc2)cccc1-c1cn(C)c(=O)c(Nc2ccc(C(=O)N3CCOCC3)cc2)n1
- Potency [1]: inactive
- Potency [2]: inactive
- Potency [3]: 2.13 µM (active)
- Potency [5]: inactive

Compound: CC(C)(C)Cn1c(N)nc2ccc(-c3[nH]c(C(C)(C)C)nc3-c3ccc(F)cc3)nc21
- Potency [1]: inactive
- Potency [2]: 15.1 µM (active)
- Potency [3]: 5.35 µM (active)
- Potency [7]: 17.8 µM (active)
- Potency [5]: 2.9 µM (active) and 16.6 µM (active)
- Potency [6]: 2.58 µM (active) and 16.6 µM (active)

Compound: CCc1ccc(OCc2ccccc2C(=O)Nc2ccc3nc(C)cc(N)c3c2)cc1
- Potency [1]: inactive
- Potency [2]: 0.213 µM (active)
- Potency [3]: 26.8 µM (active)
- Potency [5]: 2.63 µM (active)

Compound: O=C(O)c1c(Cl)c(Cl)c(Cl)c(Cl)c1-c1c2cc(I)c(=O)c(I)c-2oc2c(I)c(O)c(I)cc12
- Potency [1]: inactive
- Potency [2]: 4.25 µM (active)
- Potency [3]: 10.7 µM (active)
- Potency [7]: 9.55 µM (active)

Compound: CCCCCNC(=O)N1CCC(CN(Cc2ccc(Cl)cc2)Cc2ccc([N+](=O)[O-])s2)C1 (stereo unspecified)
- Potency [1]: inactive
- Potency [2]: 2.39 µM (active)
- Potency [3]: 2.68 µM (active)
- Potency [5]: inactive

Compound: O=c1[nH]cnc2c1ncn2[C@H]1CC[C@@H](CO)O1
- Potency [1]: inactive
- Potency [8]: inactive
- outcome [4]: inactive
- Potency [3]: inactive
- Potency [5]: inactive
- Potency [6]: inactive

Compound: CC1(C)Cc2c(sc(NC(=S)NC(=O)c3ccccc3)c2C(=O)O)CO1
- Potency [1]: inactive
- Potency [2]: inactive
- Potency [3]: 19 µM (active)
- Potency [5]: inactive
- Potency [6]: inactive

Compound: CC(C)C(=O)Nc1ncc(-c2cc(C(F)F)nn2-c2c(Cl)cccc2Cl)s1
- Potency [1]: inactive
- Potency [2]: 10.7 µM (active)
- Potency [3]: 5.35 µM (active)
- Potency [5]: 23 µM (active)
- Potency [6]: 23 µM (active)

Compound: O=C(Nc1ccccc1Br)N[C@@H]1CCN(c2ccc(C(F)(F)F)cn2)C1
- Potency [1]: inactive
- Potency [2]: 15.1 µM (active)
- Potency [3]: 23.9 µM (active)

Compound: O=c1c(-c2ccc(O)cc2)coc2cc(O)ccc12
- Potency [1]: inactive
- Potency [2]: inactive
- Potency [3]: 0.213 µM (active)
- outcome (Papain (Carica papaya)): inactive
- Potency [7]: inactive

Compound: O=C1NC(=O)C(c2ccccc2)(c2ccccc2)N1
- Potency [1]: inactive
- Potency [8]: inactive
- Potency [2]: inactive
- outcome (Papain (Carica papaya)): inactive
- Potency [5]: inactive
- Potency [6]: inactive
- outcome [9]: inactive

Compound: COc1cccc2c1CCCC2CCCN1CCN(C2CCCCC2)CC1 (stereo unspecified)
- Potency [1]: inactive
- Potency [2]: 2.13 µM (active)
- outcome [4]: inactive
- Potency [3]: inactive
- Potency [5]: 20.9 µM (active)
- Potency [6]: 20.9 µM (active)

Compound: COc1cc(N2CCC(N3CCN(C)CC3)CC2)ccc1Nc1ncnc(Nc2ccccc2S(=O)(=O)C(C)C)n1
- Potency [1]: inactive
- Potency [2]: inactive
- Potency [3]: inactive
- Potency [5]: 6.49 µM (active) and 9.34 µM (active)
- Potency [6]: 18.4 µM (active) and 10.5 µM (active)

Compound: CC[C@]1(O)C[C@@H]2CN(CCc3c([nH]c4ccccc34)[C@@](C(=O)OC)(c3cc4c(cc3OC)N(C)[C@H]3[C@@](O)(C(=O)OC)[C@H](OC(C)=O)[C@]5(CC)C=CCN6CC[C@]43[C@@H]65)C2)C1
- Potency [1]: inactive
- Potency [8]: inactive
- Potency [3]: inactive
- Potency [5]: 33.5 nM (active) and 84.1 nM (active) and 57.8 nM (active)
- activity [10]: 7.74%
- activity change, negative = inhibition [11]: 10.8%
- activity [12]: -2.58%
- activity [13]: 4.57%

Source: PubChem BioAssay (NCATS)
